Test results published in PubChem BioAssay AID2313 (Broad Institute, 2010).
Among all 22,000 compounds or so, about 460 (2.1%) were called active. Roughly 2% stayed inconclusive and do not appear here. The list comes from a sample in which actives are over-represented; it also holds similar structures and randomly drawn compounds. Values without a mark were called inactive.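 Rule for the calls: active = mean inhibition across valid replicates above about 65% (limit read from the data); inconclusive = mean under the limit, yet half or more replicates past it; inactive = the rest.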

Test: Shh-driven Gli reporter inhibition – luminescence, Shh-LIGHT2 cells, Gli-luciferase, primary screen (AID 2313);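 note: pathway switched on by Shh-conditioned medium diluted 1 in 25 in low serum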
Conditions: 30 h, stronger effect = higher value

Compound | inhibition
C[C@H]1CN([C@@H](C)CO)C(=O)c2cc(NC(=O)Cc3cn(C)c4ccccc34)ccc2O[C@@H]1CN(C)Cc1ccc(Cl)c(Cl)c1 | 15.9%
C=C1C(=O)OC2/C=C(\C)CC3C=C(CC/C=C(\C)CCC12)C(=O)O3 (stereo not given) | 39.9%
COc1ccc(S(=O)(=O)Nc2cccc3c2O[C@H](CN(C)C(=O)NC(C)C)[C@H](C)CN([C@H](C)CO)C3=O)cc1 | 4.9%
O=C(CSc1nnc2n1CCCN2)c1ccccc1 | -28.2%
O=C(c1ccccc1)c1cnn(-c2ccc(Cl)cc2)n1 | 79.3% (active)
COc1ccc(NC(=O)Nc2ccc3c(c2)CC(=O)N([C@H](C)CO)C[C@H](C)[C@H](CN(C)S(=O)(=O)c2ccc(OC)cc2)O3)cc1 | 15.7%
COc1cc([C@H]2OC[C@H]3[C@@H]2CO[C@@H]3c2cc(OC)c(O[C@@H]3O[C@H](CO)[C@@H](O)[C@H](O)[C@H]3O)c(OC)c2)cc(OC)c1O | 2.06%
COc1ccc(CN(C)C[C@H]2OCCCC[C@@H](C)Oc3ccc(NC(=O)Nc4cccc5ccccc45)cc3C(=O)N([C@H](C)CO)C[C@@H]2C)cc1 | 17.8%
C[C@H](CO)N1C[C@H](C)[C@@H](CN(C)S(=O)(=O)c2ccc(Cl)cc2)Oc2ccc(NS(=O)(=O)c3cn(C)cn3)cc2C1=O | 25.4%
O=C1C2CC3CC1CC(C(=O)O)(C3)C2 | -15.4%
C[C@@H]1CCCCO[C@@H](CN(C)C(=O)Nc2cccc3ccccc23)[C@@H](C)CN([C@H](C)CO)C(=O)c2cc(NS(C)(=O)=O)ccc2O1 | 33.2%
CC[C@]1(O)C[C@@H]2CN(CCc3c([nH]c4ccccc34)[C@@](C(=O)OC)(c3cc4c(cc3OC)N(C)[C@H]3[C@@](O)(C(=O)OC)[C@H](OC(C)=O)[C@]5(CC)C=CCN6CC[C@]43[C@@H]65)C2)C1 | 88.5% (active)
COc1ccc(NC(=O)N(C)C[C@H]2Oc3c(NC(=O)NC(C)C)cccc3C(=O)N([C@@H](C)CO)C[C@H]2C)cc1 | -18.8%
COc1ccc(S(=O)(=O)N(C)C[C@H]2Oc3ccc(NC(=O)C4CC4)cc3CC(=O)N([C@@H](C)CO)C[C@@H]2C)cc1 | -32.4%
COc1ccc(S(=O)(=O)Nc2ccc3c(c2)CC(=O)N([C@H](C)CO)C[C@@H](C)[C@@H](CN(C)S(=O)(=O)c2ccc(F)cc2)O3)cc1 | -24.3%
C[C@@H]1O[C@@H](O[C@H]2[C@@H](Oc3cc(O)c4c(c3)O[C@H](c3ccc(O)cc3)CC4=O)O[C@H](CO)[C@@H](O)[C@@H]2O)[C@H](O)[C@H](O)[C@H]1O | -8.61%
CCC/C=C/C=C/C1CC(O)C(O)C1C(=O)O (stereo not given) | -18%
COc1ccc(S(=O)(=O)Nc2cccc3c2O[C@@H](CN(C)S(=O)(=O)c2ccccc2)[C@@H](C)CN([C@@H](C)CO)C3=O)cc1 | -0.37%
C[C@@H]1CN([C@H](C)CO)C(=O)c2cc(NS(=O)(=O)c3ccc(F)cc3)ccc2O[C@H]1CN(C)C(=O)Nc1cccc2ccccc12 | -17%
C[C@H](CO)N1C[C@H](C)[C@@H](CN(C)Cc2ccc(Cl)c(Cl)c2)Oc2c(NC(=O)Nc3ccccc3)cccc2C1=O | -0.821%
C[C@@H]1CN([C@H](C)CO)C(=O)c2cccc(NS(=O)(=O)c3cn(C)cn3)c2O[C@H]1CN(C)Cc1ccc(C(=O)O)cc1 | 24.8%
C[C@@H]1CN([C@H](C)CO)C(=O)Cc2cc(NC(=O)C3CCCCC3)ccc2O[C@@H]1CN(C)S(C)(=O)=O | -14.6%
Cc1noc(C)c1S(=O)(=O)Nc1ccc2c(c1)CC(=O)N([C@H](C)CO)C[C@@H](C)[C@@H](CN(C)Cc1ccncc1)O2 | 48%
Cc1noc(C)c1NC(=O)Nc1cccc2c1O[C@H](CN(C)S(C)(=O)=O)[C@H](C)CN([C@H](C)CO)C2=O | -13.4%
C[C@@H]1CN([C@H](C)CO)C(=O)c2cccc(N(C)C)c2O[C@H]1CN(C)S(=O)(=O)c1cn(C)cn1 | 3.08%
C[C@@H]1CN([C@H](C)CO)C(=O)Cc2cc(NS(=O)(=O)c3ccc(Cl)cc3)ccc2O[C@H]1CN(C)S(=O)(=O)c1cccs1 | -21.8%
C[C@H]1CN([C@@H](C)CO)C(=O)c2cccc(NS(=O)(=O)c3ccc(F)cc3)c2O[C@@H]1CN(C)Cc1ccncc1 | 3.57%
C[C@H](CO)N1C[C@H](C)[C@H](CN(C)S(=O)(=O)c2ccccc2)Oc2c(NC(=O)Nc3ccccc3)cccc2C1=O | 14.8%
C[C@@H]1CN([C@@H](C)CO)C(=O)c2cc(NC(=O)c3ccncc3)ccc2O[C@@H]1CN(C)Cc1ccncc1 | 9.73%
CCOC(=O)c1cc2ccccc2nc1C | -33.8%
